The text below walks through data of PubChem BioAssay (NCI).

Structures are written as SMILES. The panel holds about 83,000 compounds, 20% with a hit somewhere; the sample as a whole holds those more often.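 Note: values are percent growth. 100 is the growth of untreated cells, values between 100 and 0 indicate rising inhibition; between -100 and 0 indicates cell death.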 A number with no mark means an inactive call. Calls of active or inactive are those of the source. Rule for the calls: active = growth percent below 10; inactive = the rest.

What all share (test): NCI-60 one-dose screen, 48 h (100 = growth as untreated, 0 = no growth, -100 = all killed)
Details in all cases: 10 µM unless noted

In experiment [1] the test system is SNB-75 CNS.
In experiment [2] the test system is SNB-19 CNS.
The test system of experiment [3] is U251 CNS.
The test system of experiment [4] is SK-MEL-5 melanoma.
The test system of experiment [5] is UACC-62 melanoma.
Experiment [6] concerns LOX IMVI melanoma.
The subject of experiment [7] is SK-MEL-28 melanoma.
Experiment [8] has as its system EKVX NSCLC.
Experiment [9] concerns SN12C renal.
Experiment [10] relates to UO-31 renal.
Experiment [11] has as its system TK-10 renal.
Experiment [12] deals with ACHN renal.
The test system of experiment [13] is CAKI-1 renal.
The subject of experiment [14] is A498 renal.
The test system of experiment [15] is MOLT-4 leukemia.
Experiment [16] relates to SR leukemia.
For experiment [17], the system named is PC-3 prostate.
For experiment [18], the system named is SK-MEL-2 melanoma.
Experiment [19] concerns CCRF-CEM leukemia.

For `Clc1ccccc1[C@@H]1C[C@@H]2Cc3cc(Br)c4ccccc4c3N1O2`, the growth in [1] was 4.57% (active); in experiment [2] it was 38.2%; in experiment [3], 34.4%; in [4], 30.2%; in [5], 24.4%; in experiment [6], 37%. Further, the growth was 47.5% in [7]; 70% in experiment [8]; 44.3% in experiment [9]; 40.3% in [10]; 63.6% in [11]; 53.5% in [12]. Also, the growth in [13] is 40.4%; in [14] it was 15.7%; in [15] it was 17.2%; in experiment [16], 3.11% (active).

For the compound `C=C(C[C@@](O)(C(=O)Oc1ccccc1)C(=O)C1CCCCC1)c1ccccc1`, the growth in [1] was 72.3%; in experiment [3], 95.8%; in experiment [17] it was 84.2%; in [4], 96.3%; in experiment [5], 90.3%; in experiment [6] it was 101%. Besides, the growth in experiment [7] was 98%; in [18] it was 105%; in experiment [8], 94.4%; in experiment [9], 98%; in [10], 83.8%; in experiment [11], 97.7%. In addition, the growth was 112% in experiment [12]; 87.3% in [13]; 106% in [14]; 95.4% in [19]; 101% in [15]; 103% in experiment [16].

Take `COc1c(C)c2c(c(O)c1C/C=C(\C)CCC(=O)OCCN1CCOCC1)C(=O)OC2`: the growth in [1] was 49.1%; in experiment [2], 28%; in experiment [3] it was 14.7%; in [5], 23.6%; in experiment [6], 18.4%; in [7] it was 35.8%. For the same compound, the growth in [18] was 25.7%; in experiment [8], 46%; in experiment [9], 24.1%; in experiment [10], 15.4%; in experiment [11], 27.1%; in experiment [12], 27%. For the same compound, the growth in experiment [13] is 5.19% (active); in experiment [14], 30%; in experiment [19], 18.6%; in experiment [15], 24.4%.

For `COC(=O)CC1=C(C)/C(=C/c2[nH]c(-c3ccc[nH]3)cc2OC)N=C1C`, the growth is -38.6% (active) in experiment [1]; 32.3% in [2]; -92.8% (active) in experiment [4]; -46.5% (active) in [5]; -57.6% (active) in experiment [6]; -3.01% (active) in [7]. Besides, the growth in [8] is 27.9%; in experiment [9], 21.4%; in experiment [10], -68.9% (active); in [11] it was 6.46% (active); in experiment [12], -13.4% (active); in experiment [13], 8.04% (active). In addition, the growth in experiment [14] was -5.38% (active); in [19], -13.5% (active); in experiment [15] it was -49% (active); in [16], -47.8% (active).

As for `CCOc1cc(-c2ccc[nH]2)[nH]c1/C=C1\N=C(C)C(C(=O)OC)=C1C`, the growth in [1] is -65% (active); in experiment [2], 11.9%; in experiment [3] it was -62.4% (active); in [4] it was -93% (active); in [5], -74.7% (active); in experiment [6] it was -56.5% (active). The growth was -83.5% (active) in experiment [7]; -50.3% (active) in [8]; -75.8% (active) in [9]; -79.9% (active) in [10]; -85.8% (active) in experiment [11]; -76.8% (active) in [12]. The growth is -49.2% (active) in experiment [13]; -74% (active) in [14]; -37.8% (active) in [19]; -53.8% (active) in [15]; -45.5% (active) in experiment [16].

Take `CCCCCCCC1(C)NC(=O)NC1=O` (centres undefined): the growth in experiment [1] was 84.5%; in experiment [3] it was 99.5%; in experiment [4], 106%; in experiment [5], 106%; in experiment [6], 103%; in experiment [7] it was 87.7%. For the same compound, the growth is 105% in experiment [8]; 109% in [9]; 93.8% in experiment [10]; 132% in experiment [11]; 101% in experiment [12]; 105% in experiment [13]. In addition, the growth in [14] is 103%; in [19] it was 94.2%; in experiment [15], 106%; in [16] it was 96.9%.

With `CCC(O)C(C)(C)C` (centres undefined), the growth in experiment [1] was 108%; in experiment [2], 109%; in experiment [17], 108%; in experiment [4] it was 113%; in experiment [5] it was 104%; in experiment [6], 93%. The growth in experiment [7] was 121%; in [18], 129%; in experiment [8], 99%; in [9] it was 101%; in [10] it was 101%; in experiment [11] it was 98.8%. In addition, the growth is 110% in experiment [12]; 94.3% in experiment [13]; 96.3% in experiment [14]; 116% in experiment [19]; 111% in [15]; 110% in experiment [16].

Take `COc1cc(/C=C/C(=O)N2CCN(C(=O)/C=C/c3ccccc3)CC2)cc(OC)c1OC`: the growth in experiment [2] is 96.4%; in experiment [3] it was 103%; in experiment [17], 93.6%; in [4], 106%; in experiment [5], 100%; in experiment [6], 107%. Moreover, the growth is 110% in [7]; 116% in experiment [18]; 121% in [8]; 111% in [9]; 77.7% in [10]; 108% in experiment [11]. For the same compound, the growth was 110% in [12], 104% in [13], 87.8% in experiment [15] and 78.7% in experiment [16].

Turning to `Oc1ccccc1C=Nc1ccccc1N=Cc1ccccc1O.[Cu+2]`, the growth in [1] is 47.9%; in [2], 91.7%; in [4], 24.1%; in experiment [5], 43.9%; in experiment [6], 47.6%; in [7] it was 85.1%. Also, the growth is 67.1% in experiment [8]; 60.3% in experiment [9]; 24% in [10]; 84.1% in [11]; 57.3% in experiment [12]; 68.6% in experiment [13]. In addition, the growth was 92.8% in [14], 27.9% in experiment [19], 3.28% (active) in experiment [15] and 66.3% in experiment [16].
